Assay outcomes from PubChem.
TRHR enhancer: TRH receptor (human) allosteric enhancement; enhancement, % at 2 µM; TRHR cells, fluo-8 calcium fluorescence, EC20 TRH enhancement; P34981; 0.66% of 360,000 active; in the data active = enhancement above about 30%; also: 0% is about no effect
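Enhancer read-out: after compound pinning and an initial kinetic agonist-mode read, an EC20 of TRH (10 nM final) was injected and fluo-8 calcium signal (Ex 480/Em 530) followed at 1 s/cycle for 100 cycles in TRHR-expressing cells.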
TRHR agonist: TRH receptor (human) agonism | TRHR cells, calcium flux fluo-8, FDSS agonist mode | P34981 | activation, % at 2 µM | AID 493084 | 0.18% of 360,000 active; also: 0% is about no effect
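TRHR-expressing cells, plated overnight in medium with 10% serum, were loaded with fluo-8 calcium dye at room temperature. After a 10 s baseline, library compound was pin-added and calcium release was recorded kinetically (ex 480/em 530) as agonist response.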
D1 agonist: human D1 receptor agonism | HEK293 T-REx D1 cells, calcium flux, agonist mode | AID 504660 | 1% of 360,000 active | activation, % at 2 µM; also: 0% is about no effect
Target sequence (P21728 whole entry, looked up): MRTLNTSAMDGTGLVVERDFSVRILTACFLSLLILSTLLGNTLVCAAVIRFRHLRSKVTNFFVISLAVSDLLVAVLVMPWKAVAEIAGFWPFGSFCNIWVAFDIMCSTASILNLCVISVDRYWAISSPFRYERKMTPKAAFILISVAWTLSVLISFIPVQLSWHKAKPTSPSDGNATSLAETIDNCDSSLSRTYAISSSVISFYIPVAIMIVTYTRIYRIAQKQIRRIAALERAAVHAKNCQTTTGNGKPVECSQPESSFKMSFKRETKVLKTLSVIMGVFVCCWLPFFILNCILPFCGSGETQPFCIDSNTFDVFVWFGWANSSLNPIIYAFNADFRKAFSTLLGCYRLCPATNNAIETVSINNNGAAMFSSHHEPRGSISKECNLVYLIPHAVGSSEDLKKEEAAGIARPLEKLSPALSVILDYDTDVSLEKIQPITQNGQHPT
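Agonism was scored from calcium flux recorded over 180 s (1 read/s) after pintool compound addition, following a 10-cycle baseline. Cells were inducible force-coupled HEK293 TREx D1, plated overnight at 30 C and loaded with no-wash calcium dye.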
D1 antagonist: human D1 dopamine receptor antagonism; P21728; HEK293 TREx D1 cells, calcium flux, dopamine EC80; stronger effect = lower value; activity change, negative = inhibition, % at 10 µM; 3.2% of 360,000 active; AID 504652; in the data active = activity change below about -30%; also: % is scaled to controls: 0 for no effect and ±100 for the full control effect
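Using tetracycline-induced force-coupled D1 Hek293 cells and a calcium dye, signals were followed for 180 s after compound, then for 180 s after EC80 dopamine, to detect inhibitors.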
D1 PAM: human D1 dopamine receptor positive modulation | P21728 | 0.036% of 360,000 active | potentiation, % at 10 µM | HEK293 TREx D1 cells, calcium flux, dopamine EC20 potentiation; in the data active = potentiation above about 30%; also: 0% is about no effect
* hit, by the source's call; / = no result shown; ! = not active in a repeat. Compounds with a hit are over-represented: about 4.6% of the library has one in this group of screens. Rule as the data show it, unless noted: active = activation above about 30%; inactive = the rest.

SMILES	TRHR enhancer	TRHR agonist	D1 agonist	D1 antagonist	D1 PAM
COc1cc(C)nc(-c2csc(C)n2)n1	31*	-1	1	-3	0
CCNC(=S)N1CCN(S(=O)(=O)/C=C/c2ccccc2)CC1	40*	-1	0	5	-1
CCCCN(C)CC(O)Cn1cc(/C=C/C(=O)c2ccc(OCC)cc2)c2ccccc21 (stereo unspecified)	-2	1	41*	-56*!	-3
O=C(CC1Nc2ccccc2NC1=O)c1ccccc1 (stereo unspecified)	-3	16	68*	1	-3
O=C(CCSc1ccc(F)cc1)Nc1ccc(-n2cnnn2)cc1	1	0	15	-40*	-13
O=[S+]([O-])(c1ccc(N2CCOCC2)nc1)N1CCN([S+](=O)([O-])c2c(F)cccc2F)CC1	-2	1	4	-2	1
C/C(=N\NC(=S)NCC(C)(C)C)c1cc(F)cc(F)c1O	7	1	22	-85*	-11
Cc1ccc(-c2cc3ccccc3nc2N)cc1	1	3	6	-98*	-27
COc1ccc(-c2nn(CCC(=O)O)cc2/C=C2\SC(N)=NC2=O)cc1OC	-3	0	1	0	-4
Cc1ccccc1C(=O)NNC(=O)/C=C\C(=O)O	-10	-1	2	-2	-1
C=CCn1c(SCCC)nc(O)cc1=O	-12	26	128*	-26	-5
N#CCCN(Cc1cccnc1)S(=O)(=O)c1ccc(S(=O)(=O)NC2CCCCC2)cc1	-7	0	1	4	3
CC1(C)CC(NC(=O)c2sc3cc(Cl)ccc3c2Cl)CC(C)(C)N1	9	1	8	-37*	-10
N#C/C(=N/Nc1ccc(OC(F)(F)F)cc1)C(N)=S	-7	4	40*	-30*	-4
COc1ccc(C2=Nn3c(nc4sc(C(=O)Nc5cccc(C)c5)c(C)c4c3=O)SC2)cc1	4	0	1	-1	-2
Nc1cc2c3c(cccc3c1)C(=O)N(CCN1CCCC1)C2=O	5	12	56*	-5	0
C[C@@H]1C[C@@H]2OC(=O)[C@]3(C)[C@H]2[C@@H](OC3(C)O)[C@]2(C)C(=O)C=C[C@H]12 (stereo partly specified)	0	-1	5	-37*	-6
COCCCNCCOc1ccccc1-c1ccccc1	-1	0	14	-44*	-9
CCn1cc(C(=O)NCCCOC)c(=O)c2cc(S(=O)(=O)N(C)C3CCCCC3)ccc21	4	0	0	8	1
COc1cc(NC(=O)C2CCN(c3nnc(C)c4c(C)n(-c5ccccc5)nc34)CC2)cc(OC)c1	5	-1	2	-40*	-2
CCN(CC)C(=O)C1=C(C)Nc2nc3ccccc3n2C1c1ccc(Br)cc1 (stereo unspecified)	-9	2	-2	-5	2
COc1ccc(NC(=O)Cn2c(=O)n(C(C)C)c(=O)c3oc4ccccc4c32)cc1Cl	-10	1	2	14	-5
CCNC(=O)c1c(NC(=O)Cc2coc3cc(C)ccc23)sc2c1CCCC2	0	0	5	-2	-1
Cc1ccc2c(c1)c(=O)c1ccccc1n2CCCC(=O)Nc1cc(Cl)ccc1C	4	0	0	-9	3
COC(=O)c1c(NC(=O)Cc2coc3cc(C)ccc23)sc2c1CCCC2	-5	1	4	3	5
SMILES	TRHR enhancer	TRHR agonist	D1 agonist	D1 antagonist	D1 PAM
CCN(CC)CCNCc1cc(Cl)c(OCC(=O)Nc2ccccc2)c(OC)c1	1	0	7	-2	-3
CC(C(=O)Nc1cccnc1)c1ccc([N+](=O)[O-])cc1 (stereo unspecified)	0	3	25	6	5
COc1ccc(C(=O)NCc2ccc(Cl)c(Cl)c2)cc1OC	1	0	2	6	-3
Brc1ccc(-c2noc(COc3ccc4ccccc4c3)n2)o1	15	0	27	-52*	-7
COC(=O)[C@H](Cc1ccccc1)NC(=O)c1cc(COc2c(F)cccc2F)on1	3	0	31*	-20	-1
CCOc1ccccc1NC(=O)Cn1nnc2sc(-c3ccccc3)cc2c1=O	1	-1	0	3	-1
Cc1ccc(CC(=O)Nc2ncc([N+](=O)[O-])s2)cc1	-10	1	12	-39*	-7
Cc1ccc(C(=O)Nc2c(-c3ccccc3)nc3ccccn23)cc1	-9	0	0	16	1
Cc1ccc(OCC(=O)NNC(=O)Cc2ccc(S(=O)(=O)N3CCOCC3)s2)cc1	-7	0	2	-49*	-2
O=C(Nc1ccc2c(c1)OCO2)C1CC(c2cccc(Br)c2)=NO1 (stereo unspecified)	-1	1	2	-38*	-11
CCOc1ccc(C(=O)NCCn2cc(SCC(=O)Nc3ccccc3)c3ccccc32)cc1	7	-2	1	0	-3
COc1ccc(OCCCC(=O)Nc2cccc(C(C)=O)c2)cc1	0	-1	9	-47*	-5
O=C(NCc1cccc(F)c1)c1ccc(CN2CC(=O)N3CCCCC3C2=O)cc1 (stereo unspecified)	-1	1	0	-17	-2
CC1CN(C(=O)CSc2nnc(-c3cccs3)n2N)CC(C)O1 (stereo unspecified)	-7	0	2	-34*	8
Nc1c(C(=O)NCc2ccccc2)nnn1Cc1cccc(Br)c1	0	0	2	2	-1
CCCOc1ccc(C(=O)Nc2ccc(CN3CCOCC3)cc2)cc1	-6	1	11	-10	-3
O=C(CSc1nc2ccccc2o1)Nc1ccccc1	-1	-1	3	-37*	-8
COc1ccccc1CNC(=O)c1cccc(Nc2nc3ccccc3n3nnnc23)c1	-5	0	0	-12	-3
COc1ccccc1N1CCN(C(=O)c2cc(-c3ccc(C)c(F)c3)on2)CC1	-3	0	2	-81*	-1
CN1CCN(c2ccc(NC(=O)c3ccco3)cc2Cl)CC1	2	0	2	-38*	-2
CCN(CC)CCNC(=O)c1cc(Nc2ccc(OC)c(OC)c2)nc2ccccc12	11	0	3	-5	1
